The values below come from PubChem BioAssay (NCI).

“And” between values parts separate entries of the source, which are not always exact repeats. Equal values may be shown once. About 83,000 compounds went through this panel and 20% of them were active in at least one assay; those are over-represented in the sample as a whole.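 Results are percent growth after 48 hours of single-concentration exposure. 100 means growth as in untreated cells, lower positive values show inhibition; negative values down to -100 show cell death.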 A number with no mark means an inactive call. The source made the active and inactive calls. How the source made its calls: active means growth percent below 10; inactive means the rest.

The experiment deals with MDA-MB-468 breast. Nature of the experiment: NCI-60 one-dose screen, 48 h (100 = growth as untreated, 0 = no growth, -100 = all killed). Conditions: 10 µM unless noted.
For the molecule `FC(F)(F)c1[nH]ncc1-c1nc2ccc3n[nH]c(C#Cc4cccnc4)c3c2c2c1CCCC2`, the growth was 73.9%.

Take `N=C(N)SCc1cccc2c(CSC(=N)N)cccc12`: the growth is 108%.

Take `O=C(NC1CC1)c1ccc(-c2nc3ccc4[nH]ncc4c3c3c2CCCC3)cc1`: the growth was 8.81% (active).

As for `O=C(O)CN(CCN(CC(=O)O)CC(=O)O)CCN(CC(=O)O)CC(=O)O`, the growth was 22% and 94.6% and 89.3%.
